Source: PubChem BioAssay (NCATS)
Inconclusive results are not listed. The source made the active and inactive calls. Calls come from the whole dose curve; as a rule, active = well fitted activation curve with a large enough effect; inconclusive = small, poorly fitted or top-dose-only effect; inactive = no such curve, though single readings can be large or run the other way.

Molecular target: Cellular tumor antigen p53 (Homo sapiens) (UniProt P04637)
Test: Primary qHTS for small molecule compounds that upregulate eGFP-tagged delta133p53alpha (in N-terminal) cells. (AID 2060322); note: nearly all actives have a fitted effect of over 75% in size;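 for activation: cells pre-induced with doxycycline then dosed without doxycycline; series mostly up to about 56 µM; 0% = DMSO vehicle and 100% = reference activator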
Details: NCI-H358 eGFP-delta133p53alpha fluorescence, 24 h; activation: hits give high values
Procedure, shortened: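 NCI-H358 cells pre-induced 24 h with 10 ng/ml doxycycline for eGFP-delta133p53alpha, plated dox-free and exposed 24 h at 37C to titrated compounds. Fixed, Hoechst-stained; gated GFP peak intensity by laser scanning cytometry, normalized to DMSO (0%) and 57.5 uM 5-azacytidine (100%).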
Potency is the fitted concentration of half-maximal effect.

Cellular tumor antigen p53 (Homo sapiens), sequence (P04637 whole entry, looked up): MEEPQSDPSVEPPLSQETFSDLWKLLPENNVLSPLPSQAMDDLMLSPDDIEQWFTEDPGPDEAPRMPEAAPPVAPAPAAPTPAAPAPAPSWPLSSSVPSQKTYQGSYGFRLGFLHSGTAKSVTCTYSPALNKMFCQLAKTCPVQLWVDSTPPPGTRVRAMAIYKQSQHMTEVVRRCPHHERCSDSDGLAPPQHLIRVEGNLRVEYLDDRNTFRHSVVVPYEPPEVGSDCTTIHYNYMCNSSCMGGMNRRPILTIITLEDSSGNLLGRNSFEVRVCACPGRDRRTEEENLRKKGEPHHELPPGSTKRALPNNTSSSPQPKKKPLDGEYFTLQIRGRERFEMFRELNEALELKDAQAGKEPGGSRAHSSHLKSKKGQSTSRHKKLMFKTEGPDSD

SMILES | activation | Potency
O=C1NC(Cc2ccccc2)C(=O)N2CCCC12 (configuration not stated) | -16.8% (inactive) | –
CC1=C2C=C(CO)C(CO)CCC2(C)CCC1=O (configuration not stated) | 3.82% (inactive) | –
CCN(CC)C(=O)c1ccc(Nc2nc(OCC3CCCCC3)c3[nH]cnc3n2)cc1 | 8.04% (inactive) | –
CC(O)C1CCC2C3CCC4CC(OC5OC(C(=O)O)C(O)C(O)C5O)CCC4(C)C3CCC12C (configuration not stated) | -17% (inactive) | –
C/C1=C\CC[C@]2(C)O[C@@H]2[C@H](O)[C@H](C(C)C)[C@H](OC(=O)/C=C/c2ccccc2)C1 | 6.25% (inactive) | –
CC(C)C[C@H](CC(=O)NO)C(=O)N[C@H](C(=O)N[C@@H](C)C(=O)NCCN)C(C)(C)C | 3.67% (inactive) | –
CC(=O)O[C@@H]1C[C@@]23C[C@@]24CC[C@H](O[C@@H]2OC[C@H](O)[C@H](O)[C@H]2O)C(C)(C)[C@@H]4CC[C@H]3[C@]2(C)[C@@H](O)C34O[C@H](C[C@@H](C)[C@@H]3[C@@]12C)[C@@H](C(C)(C)O)O4 | – | 3.79 µM (active)
C=CC1(C)CC2=CCC3C(C)(C(=O)O)CCCC3(C)C2CC1OC(C)=O (configuration not stated) | -14.5% (inactive) | –
COc1ccc2c(c1)C(C(=O)N(Cc1ccc(N(C)C)cc1)c1ccc(C(C)C)cc1)CCC2 (configuration not stated) | 1% (inactive) | –
CC(C)(OC1OC(CO)C(O)C(O)C1O)C1CCC(O)(CO)C2CC(=O)C(C)(O)C2C1 (configuration not stated) | 22.9% (inactive) | –
C[C@H](/C=C/[C@@]1(O)[C@H](C)CC(=O)CC1(C)C)O[C@@H]1O[C@H](CO[C@@H]2OC[C@@H](O)[C@H](O)[C@H]2O)[C@@H](O)[C@H](O)[C@H]1O | -6.11% (inactive) | –
O=C(O)c1ccnc2cc(C(OCC3CCC(F)(F)CC3)c3ccccc3Cl)[nH]c12 (configuration not stated) | 5.67% (inactive) | –
CN1CCN(c2ccc(Nc3cc(-c4cccc(-n5ccc6cc(C7CC7)cc(F)c6c5=O)c4CO)cn(C)c3=O)nc2)CC1 | 2.68% (inactive) | –
CC(=O)N[C@H]1CCN(c2ccc(C3=NOC(CN[S+](=O)([O-])C(C)C)C3)cc2F)C1 (some centres not stated) | 11.7% (inactive) | –
C=C(C(=O)O)[C@@H]1CC[C@@]2(C)CC[C@@H](O)C(=C)C2C1 (some centres not stated) | 22.9% (inactive) | –
CCC(C)C(=O)O[C@H]1CCC=C2C=C[C@H](C)[C@H](CC[C@@H](O)C[C@@H](O)CC(=O)O)[C@H]21 (some centres not stated) | -32.8% (inactive) | –

SMILES | activation | Potency
CCCCC1CCN(CCCC(=O)c2ccccc2C)CC1 | 17% (inactive) | –
CC1(CO)CC[C@]2(C(=O)O[C@@H]3O[C@H](CO)[C@@H](O)[C@H](O)[C@H]3O)CC[C@]3(C)C(=CCC4[C@@]5(C)CC[C@H](O[C@@H]6O[C@H](C(=O)O)[C@@H](O)[C@H](O)[C@H]6O)C(C)(C)C5CC[C@]43C)C2C1 (some centres not stated) | -4.46% (inactive) | –
O=C(c1ccc(Cl)cc1)N1CCN(c2ccnc3cc(Cl)ccc23)CC1 | -3% (inactive) | –
CC(=O)OC[C@]12[C@H](OC(C)=O)[C@H](OC(=O)c3ccccc3)[C@@H]3[C@@H](OC(C)=O)[C@]1(OC3(C)C)[C@H](C)C[C@H](OC(=O)c1ccccc1)[C@@H]2OC(=O)c1ccccc1 | -31.3% (inactive) | –
COC(=O)c1cc(OC)c(O[C@@H]2O[C@@H](C)[C@H](O)[C@@H](O)[C@H]2O)c(OC)c1 | 1.53% (inactive) | –
C[C@@H]1O[C@@H](O[C@H]2[C@H](O)[C@@H](O[C@@H]3O[C@H](CO)[C@@H](O)[C@H](O[C@@H]4O[C@H](CO)[C@@H](O)[C@H](O)[C@H]4O)[C@H]3O)[C@H](O[C@H]3CC[C@@]4(C)C(=CC[C@@H]5C4CC[C@@]4(C)C5C[C@@H]5OC6(CC[C@@](C)(CO[C@@H]7O[C@H](CO)[C@@H](O)[C@H](O)[C@H]7O)O6)[C@@H](C)[C@@H]54)C3)O[C@@H]2CO)[C@H](O)[C@H](O)[C@H]1OC1OC(CO)C(O)C(O)C1O (some centres not stated) | 13% (inactive) | –
COc1cc2nc(=NC(=O)c3cccnc3)n3c(c2cc1OC)NCC3 | 3.34% (inactive) | –
CC(C)=CCC(O)[C@](C)(O)C1[C@H](O)C[C@@]2(C)C3CC=C4C(C[C@H](O)[C@@H](O[C@@H]5O[C@H](CO)[C@@H](O)[C@H](O)[C@H]5O)C4(C)C)[C@]3(C)C(=O)C[C@]12C (some centres not stated) | 10.7% (inactive) | –
Cn1cc(-c2ccc3nnc(Sc4ccc5nn(C)cc5c4)n3n2)cn1 | -4.46% (inactive) | –
C=C[C@](C)(CC/C=C(\C)C(=O)O)O[C@@H]1OC[C@H](O)[C@H](O)[C@H]1O | 7.14% (inactive) | –
COc1c2ccoc2nc2c(OC)c(O[C@@H]3O[C@@H](C)[C@H](O)[C@@H](O[C@@H]4O[C@H](CO)[C@@H](O)[C@H](O)[C@H]4O)[C@H]3OC(C)=O)ccc12 | 27.7% (inactive) | –
CC1CCC(=O)CC(SCC(O)C(=O)O)CCC(=O)O1 (configuration not stated) | -26% (inactive) | –
CC1=C(CO)C2(C)CCCC(C)(C)C2C(O)C1O (configuration not stated) | 11.6% (inactive) | –
OC[C@H]1O[C@@H](O[C@H]2[C@H](OCc3ccccc3)O[C@H](CO[C@@H]3OC[C@@H](O)[C@H](O)[C@H]3O)[C@@H](O)[C@@H]2O)[C@H](O)[C@@H](O)[C@@H]1O | -15.2% (inactive) | –
C=C1[C@H](OC(C)=O)[C@H]2[C@@H](OC(=O)c3ccccc3)[C@@H](C)C[C@]2(O)[C@@H](OC(C)=O)[C@H](C)/C=C/C(C)(C)C(=O)[C@H](OC(C)=O)[C@H]1OC(C)=O | -3.57% (inactive) | –
C/C(=C\CCC(C)C1=CCC2(C)OC3=C(CC12)C(=O)C(O)CC3)CO (configuration not stated) | 25.2% (inactive) | –
